Test results published in PubChem BioAssay (Tox21).
Results filed as inconclusive are left out. Active and inactive are the calls of the source. Unless noted, calls come from the whole dose curve; as a rule, active = well fitted curve in the direction sought with a large enough effect in the repeat runs; inconclusive = weak or mixed curves; inactive = no such curve, though single readings can be large; an effect the other way counts as inactive or inconclusive.

Legend:
[1] = qHTS assay to identify small molecule HDAC inhibitors (AID 1259364); note: potency is the fitted concentration of half-maximal effect;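 note: wild-type HCT-116 cells with endogenous class I/II HDAC activity; nearly all actives have a fitted effect of over 45% in size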
Procedure, shortened: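 Quantitative high-throughput format: overnight-seeded HCT-116 cells got compounds for 2 hr at 37C; HDAC-Glo I/II reagent added, 30 min RT, luminescence measured.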

[2] = qHTS assay to identify small molecule HDAC inhibitors - cell viability counter screen (AID 1259365); note: series mostly up to about 92 µM; nearly all actives have a fitted effect of over 50% in size
Procedure, shortened: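 Viability readout: CellTiter-Glo luminescence. Wild-type HCT-116 cells, 2hr compound treatment following overnight attachment at 37 C.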

[3] = qHTS assay to identify small molecule agonists of the sonic hedgehog signaling (Shh) pathway - cell viability counter screen (AID 1259366); note: nearly all actives have a fitted effect of over 50% in size; note: potency is the fitted concentration of half-maximal effect
Procedure, shortened: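 Viability measured fluorometrically (CellTiter-Fluor, 1hr, 37C) in 3T3 Gli1-Luc reporter cells after 23hr compound exposure within a 24hr incubation at 37C/5% CO2.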

[4] = qHTS assay to identify small molecule antagonists of the sonic hedgehog signaling (Shh) pathway - cell viability counter screen (AID 1259367); note: nearly all actives have a fitted effect of over 55% in size; note: potency is the fitted concentration of half-maximal effect
Procedure, shortened: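 Cytotoxicity was assessed in parallel with Shh reporter activity by measuring live-cell protease fluorescence (CellTiter-Fluor) in NIH/3T3 cells stably carrying Gli1-Luc, treated with compound under conditioned medium stimulation for 23 hr plus 1 hr reagent incubation.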

[5] = qHTS assay to identify small molecule agonists of the sonic hedgehog signaling (Shh) pathway (AID 1259368; calls by dose curve; note: nearly all actives have a fitted effect of over 15% in size; note: potency is the fitted concentration of half-maximal effect)
Procedure, shortened: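 Quantitative high-throughput format using a Gli1-driven firefly luciferase reporter line derived from NIH/3T3 cells. After a 24 hr compound treatment at 37 C and 5% CO2, luminescence reported Gli1 response element activity.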

[6] = qHTS assay to identify small molecule antagonists of the sonic hedgehog signaling (Shh) pathway (AID 1259369; calls by dose curve; note: nearly all actives have a fitted effect of over 45% in size; note: potency is the fitted concentration of half-maximal effect)
Procedure, shortened: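 Stable Gli1-Luc reporter NIH/3T3 clone; quantitative HTS in stimulated mode with conditioned medium. Luminescence measured after 24hr compound treatment at 37 C.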

[7] = biological target: Estrogen receptor (Homo sapiens) (UniProt P03372); assay: qHTS assay to identify small molecule antagonists of the estrogen receptor alpha (ER-alpha) signaling pathway using the BG1 cell line in the presence of 0.1 nM 17-beta-estradiol (AID 1259244); note: nearly all actives have a fitted effect of over 50% in size; note: potency is the fitted concentration of half-maximal effect
Procedure, shortened: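 Reporter is a stably transfected luciferase under four estrogen responsive elements in VM7Luc4E2 cells expressing native full-length ER-alpha; inhibition of 0.1 nM (final) 17beta-estradiol-driven signal over 22 h is read by luminescence.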

[8] = qHTS assay to identify small molecule phospholipidosis (PLD) inducers (AID 1259344; active = well fitted curve in the direction sought with a large enough effect; an effect the other way counts as inactive or inconclusive)
Procedure, shortened: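 Cells (HepG2, 900 per well) attach for 4 h, receive LipidTOX Red and compound together, incubate 24 h at 37 C, are fixed 30 min with paraformaldehyde/Hoechst, then imaged at one site per well.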

Measured: Potency

Chain of Estrogen receptor (Homo sapiens) (P03372 whole entry, looked up): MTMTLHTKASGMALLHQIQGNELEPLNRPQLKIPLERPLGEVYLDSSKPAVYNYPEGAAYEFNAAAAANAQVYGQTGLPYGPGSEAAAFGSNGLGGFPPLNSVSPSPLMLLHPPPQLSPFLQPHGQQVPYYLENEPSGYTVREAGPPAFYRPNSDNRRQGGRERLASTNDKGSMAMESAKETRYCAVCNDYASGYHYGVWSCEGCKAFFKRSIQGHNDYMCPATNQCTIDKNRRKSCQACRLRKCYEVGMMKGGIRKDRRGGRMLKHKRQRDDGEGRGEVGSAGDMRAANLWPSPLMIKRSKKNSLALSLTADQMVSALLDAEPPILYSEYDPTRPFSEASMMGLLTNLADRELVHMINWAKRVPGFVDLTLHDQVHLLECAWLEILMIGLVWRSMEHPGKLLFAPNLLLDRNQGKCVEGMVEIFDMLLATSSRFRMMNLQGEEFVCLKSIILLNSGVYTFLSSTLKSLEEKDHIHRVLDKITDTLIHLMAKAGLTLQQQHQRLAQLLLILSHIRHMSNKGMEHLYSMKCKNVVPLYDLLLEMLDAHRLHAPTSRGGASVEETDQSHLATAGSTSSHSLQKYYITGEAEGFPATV

CCC1(c2cnc[nH]2)Cc2ccccc2C1
inactive: [1] | [2] | [3] | [4] | [5] | [6]

CCCCOCC
inactive: [2] | [3] | [4] | [5] | [6]

Cc1ccc(CCn2c3c(c4cc(Cl)ccc42)CN(C)CC3)cn1
inactive: [7] | [1] | [2] | [5]

CC(C)=C1CC[C@@H](C)CC1=O
inactive: [7] | [2] | [3] | [4] | [5] | [6]

C=CC(=O)OCC(O)COc1ccccc1 (stereo not drawn)
active: [3] 27.3 µM
inactive: [7] | [4] | [5] | [6]

CCCCCCCCCCOCC(O)CN (stereo not drawn)
active: [6] 11.9 µM
inactive: [7] | [1] | [2] | [4] | [5]

COc1ccccc1OCCNCC(O)COc1cccc2[nH]c3ccccc3c12 (stereo not drawn)
inactive: [8] | [1] | [2] | [5]
active: [3] 26.6 µM | [6] 21.1 µM

Cc1ccc(-n2[nH]c(C)c(N=Nc3cccc(-c4cccc(C(=O)O)c4)c3O)c2=O)cc1C
inactive: [2] | [3] | [4] | [5] | [6]

Nc1ncnc2c1ncn2[C@@H]1O[C@H](COP(=O)(O)O)[C@@H](O)[C@H]1O
inactive: [8] | [1] | [3] | [4] | [5] | [6]

Cc1ccc2ccc3cccc4ccc1c2c34
inactive: [7] | [1] | [2] | [3] | [4] | [5] | [6]

O=C(Nc1ccc(Cl)c(Cl)c1)c1cc(Cl)cc(Cl)c1O
inactive: [2] | [5]
active: [7] 3.44 µM | [1] 1.22 µM | [6] 3.86 µM

C=CC(=O)OCCOCC(CC)(COCCOC(=O)C=C)COCCOC(=O)C=C
active: [3] 5.67 µM | [4] 7.14 µM | [5] 16 µM | [6] 5.67 µM

CN(C)CCCN1c2ccccc2Sc2ccc(C(F)(F)F)cc21
inactive: [7] | [1] | [2] | [3] | [5]
active: [6] 29.8 µM

CCC(C)(C)c1cc(O)c(C(C)(C)CC)cc1O
active: [7] 68.6 µM | [6] 6.86 µM
inactive: [1] | [2] | [3] | [4] | [5]
